Assay outcomes deposited in PubChem BioAssay by National Center for Advancing Translational Sciences (NCATS).
Shown are actives, neighbours in structure and some others; about 7.9% of the full set was active somewhere.
MARV entry inh – qHTS for inhibitors of binding or entry into cells for Marburg Virus; Potency, µM (top dose mostly 37.8 µM), for inactives: at the highest dose activity change, negative = inhibition, most hits filed as inhibitors; Marburg virus pseudotyped entry inhibition, cell reporter; 1.8% of 300,000 active; calls by dose curve; tested in HEK293 cells; note: potency is the fitted concentration of half-maximal effect
FMDV inh – High Throughput Screening for Foot and Mouth Disease Virus Antivirals | 1.2% of 410,000 active | Potency, µM (titrated, usually from 57.9 µM), without a hit: top-dose activity change, negative = inhibition, usual class: inhibitors | FMDV antiviral cell-based qHTS | AID 1159524, 2015; calls by dose curve; tested in HEK293T cells; note: read-out not given here; potency is the fitted concentration of half-maximal effect; nearly all actives have a fitted effect of over 45% in size
LASV entry inh – qHTS for Inhibitors of binding or entry into cells for Lassa Virus | Lassa virus pseudotype entry inhibition, cell reporter | Potency, µM (highest dose often 37.9 µM), inactives show at the top dose activity change, negative = inhibition, hits mostly inhibitors | 1.2% of 300,000 active; calls by dose curve; tested in HEK293 cells; note: potency is the fitted concentration of half-maximal effect; nearly all actives have a fitted effect of over 50% in size
HCV inh – qHTS Assay for Inhibitors of Hepatitis C Virus (HCV); Huh7.5.1 HCVcc-Cre infection, luciferase reporter, 44 h; Potency, µM (highest dose often 41.8 µM), for inactives: top-dose activity change, negative = inhibition, actives largely listed as inhibitors; 3.4% of 340,000 active; AID 651820, 2012; active = well fitted inhibition curve with a large enough effect; inconclusive = small, poorly fitted or top-dose-only effect, or another doubt; inactive = no such curve, though single readings can be large or run the other way; note: potency is the fitted concentration of half-maximal effect
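Infectious HCV cell culture screen: compound-treated cells (1,000/well, pre-plated 4 h) are infected with HCVcc-Cre at roughly 0.5 moi and grown 44 h. Infection is quantified by luciferase signal after 15 min substrate incubation at room temperature.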
HCMV inh – qHTS Assay for inhibitors of the human cytomegalovirus (HCMV). HFF cells, HCMV-luciferase reporter, 72 h; hits give low values. activity change, negative = inhibition, % at 57.5 µM. 4.5% of 410,000 active. AID 1259415, 2018; in the data active = activity change below about -60%; inconclusive = no clear call, values can overlap the other calls; inactive = above about -39%
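Two-dose cell screen: HFF monolayers treated with compounds and infected with luciferase-expressing HCMV at 1 PFU/cell, 72 h at 37C, then lysed for luciferase measurement.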
The depositor's hits bear a star; u = inconclusive; x = no result given; ! = not active in a repeat; [ ] = dose if it differs, or a comment. % is set by controls: 0 for no effect and ±100 for the full control effect.

SMILES | MARV entry inh | FMDV inh | LASV entry inh | HCV inh | HCMV inh
Clc1nc(NCc2ccco2)nc(N2CCCCC2)n1 | 0.2%[46.1 µM] | -15.5% | -9.3% | -18.9% | -35.9
O=C(NC(NC(=S)Nc1ccccc1Cl)C(Cl)(Cl)Cl)c1cccc(Cl)c1 (centres undefined) | u | 0.0% | u | u | -98.7*
Cc1nn(CC(O)CN2c3ccccc3Sc3ccccc32)c(C)c1Br (centres undefined) | 11.2µM* | u | u | u | -13.1
CSc1ccc(CCNC(=O)Cn2c(C)c3cnn(-c4ccccc4)c(=O)c3c2C)cc1 | u | -15.8% | 0.0%[46.1 µM] | x | -19.0
COCCNc1nc(NCc2ccccc2)nc2ccsc12 | x | u | x | x | -60.7*
Cc1cc(C)c(NC(=O)CSc2nc3ccccc3c3nc(-c4ccccc4)nn23)c(C)c1 | x | -5.0% | 6.3%[46.1 µM] | x | 13.4
N/C(=N\OC(=O)c1ccc(Cl)c(Cl)c1)c1ccccn1 | u | -53.5% | u | 17.1% | 113.7
Cc1noc(C)c1-c1nc(CS(=O)(=O)c2ccc(F)cc2)no1 | x | -6.2% | x | -2.4% | 24.5
Cc1oc2ccccc2c1CC(=O)NCCCN(C)C | x | -20.0% | x | -13.4% | -64.3*
COc1ccc(NS(=O)(=O)c2ccc(N/N=C(\C)c3ccncc3)c([N+](=O)[O-])c2)cc1 | 6.31µM* | -13.1% | 11.6µM* | 4.47µM* | -66.5*
COc1cccc(NC(=O)Cn2c(=O)n(CC(=O)NCCc3ccccc3)c(=O)c3sccc32)c1 | 3.2%[46.1 µM] | -20.5% | 4.1%[46.1 µM] | x | u
Cc1ccc(-n2[nH]c(C)c(/C=N/Nc3ccc([N+](=O)[O-])cc3[N+](=O)[O-])c2=O)cc1 | u | 7.94µM* | 1.0% | u | u
Cc1ccc(Nc2cc(C)nc(N3CCOCC3)n2)cc1 | 5.62µM* | 11.5% | 23.2% | u | 275.8
CC1CCCC(NC(=S)Nc2ccc(SC(F)F)cc2)C1C (centres undefined) | u | -27.0% | u | 31.6µM* | u
CCCc1nc(C(C)(C)O)c(C(=O)OCc2oc(=O)oc2C)n1Cc1ccc(-c2ccccc2-c2nn[nH]n2)cc1 | x | -6.4% | x | x | x
O=C(Nc1ccc(F)cc1)c1oc2ccccc2c1NC(=O)C12CC3CC(CC(C3)C1)C2 | 5.7%[46.1 µM] | 2.5% | 21.4%[46.1 µM] | x | -11.6
S=C(S)OC1CC2CC1C1CCCC21 (centres undefined) | u | 0.0% | -9.1% | 45.6% | -60.3*
COc1ccc(Nc2ncnc3sccc23)cc1 | u | 51.8% | 15.7% | -13.1% | -34.6
COc1ccc(O)c(C2=Nc3ccccc3N=C(c3ccccc3)C2)c1 | u | 25.1µM*! | 16.4% | 3.5% | -21.1
CCOC(=O)NC(=O)/C(C#N)=N\Nc1ccc(Cl)cc1 | 5.5%[46.1 µM] | -2.1% | 10.5% | 0.6% | -8.1
COc1cccc(/C=C2/Sc3ccc(C(=O)NC4CC4)cc3NC2=O)c1 | x | x | x | x | 5.0
COc1cc(/C=C2/SC(N)=NC2=O)ccc1Oc1ccc([N+](=O)[O-])cc1[N+](=O)[O-] | u | -23.9% | u | 9.9% | -69.8*
Cc1cccc(NC(=O)CSc2nc3ccccc3c(=O)n2C)c1 | 7.08µM* | u | u | 10µM* | u
COc1ccccc1C1CC(=O)Nc2cc3c(cc21)OCCO3 (centres undefined) | 2.06µM* | u | u | u | -85.0*
COc1ccc(S(=O)(=O)NCCSc2nnnn2-c2ccccc2)cc1OC | 11.3%[46.1 µM] | 9.7% | -26.2%[46.1 µM] | x | 1.7
SMILES | MARV entry inh | FMDV inh | LASV entry inh | HCV inh | HCMV inh
Cc1cc(C)cc(-n2c(SCC(=O)N3CCc4ccccc43)nc3c([nH]c4ccccc43)c2=O)c1 | x | -7.0% | 19.2%[46.1 µM] | x | 14.7
Cc1ccc(S(=O)c2snnc2C)cc1 (centres undefined) | u | -2.7% | -13.9%[46.1 µM] | 3.1% | 17.8
Cc1ccc(-c2nc(CSCC(=O)N3CCN(C(=O)c4ccco4)CC3)c(C)o2)cc1 | -0.2% | u | x | u | 2.9
COc1cnc(-c2ccccn2)nc1Sc1ccc(F)cc1 | u | -19.9% | u | 0.562µM* | u
CCN(CC)c1ccc(/C=N/NC(=O)c2c[nH]c3ccccc23)cc1 | 3.6% | 5.7% | 11.2µM* | u | -67.0*
O=C(Nc1nc2ccc(Cl)cc2s1)c1ccco1 | u | -19.8% | 11.2µM* | 5.6% | 42.9
COc1ccc(-n2ncc3c(N4CCN(c5cc(C)ccc5C)CC4)ncnc32)cc1 | 1.9% | u | x | 11.2% | 73.4
CC(C)=CCC/C(C)=C/CO/N=C1\C[C@@H](O)[C@@H](O)[C@@H]2[C@@H]3C(=O)N(c4cccc(Oc5ccccc5)c4)C(=O)[C@@H]3CC[C@@H]12 | 26.1%[14.2 µM] | x | x | x | x
O=C1c2ccccc2OC2(C=Cc3ccccc3O2)N1Cc1ccccc1 (centres undefined) | u | -15.7% | -12.1% | u | -5.3
O=C(Cn1ncc(Cl)c(Cl)c1=O)NC1CCS(=O)(=O)C1 (centres undefined) | x | -14.1% | x | -26.4% | -62.5*
COC(=O)c1cc2oc3ccccc3c2n1Cc1cccc(C)c1 | -0.8%[46.1 µM] | 0.0% | x | x | 15.1
CCc1ccc(-c2cc3c(N4CCN(c5ccccc5)CC4)nccn3n2)cc1 | u | 14.8% | 21.1%[46.1 µM] | x | -4.6
CC(C)(C)OC(=O)[C@H](Cc1ccccc1)NC(=O)c1nc[nH]c1C(=O)NCC(=O)OCc1ccccc1 | x | -10.0% | x | 4.7% | -60.8*
Cc1ccc(S(=O)(=O)N2CCCc3cc(NC(=O)c4ccc(F)c(F)c4)ccc32)cc1 | x | -21.3% | -2.2%[46.1 µM] | x | -18.5
COc1ccc(-c2nc3ccccc3c(=O)[nH]2)cc1 | 12.6µM* | 16.8% | u | 4.5% | 40.3
O=C(NCCc1ccccc1)c1c2c(nc3ccccc13)C(=O)N(C1CCCCC1)C2 | x | 3.1% | 10.8%[46.1 µM] | x | 62.1
CCN1CCN(C(=O)c2cnn(-c3ncc4c(n3)-c3ccccc3CCC4)c2COC)CC1 | x | 8.5% | x | x | x
N#Cc1nc(COc2ccc(Cl)cc2)oc1NCc1ccc2c(c1)OCO2 | 6.1%[46.1 µM] | 0.0% | -4.4% | 10µM* | 3.0
Cc1ccc(Nc2cc(C)nn2-c2nc(C)cc(C)n2)cc1 | u | 0.0% | u | u | u
CCOCCCNC(=O)/C(C#N)=C/c1ccc([N+](=O)[O-])o1 | u | 31.6µM* | u | u | -99.4*
CC(C)(C)C1CCc2c(sc(NC(=O)c3noc4c3CCCC4)c2C#N)C1 (centres undefined) | -15.6%[46.1 µM] | 8.9% | u | x | 16.7
CN1C(=O)/C(=C/c2ccccc2Cl)Sc2ccc(C(=O)NCc3cccnc3)cc21 | u | 39.8µM* | u | -38.6% | -17.2
Nc1nc(NCc2ccccc2)nc(-c2ccccc2)n1 | 5.9% | x | -7.0% | 10µM* | 105.7
CCC(=O)N1CCN(c2ccc(NC(=O)c3ccc4c(c3)OCCO4)cc2)CC1 | 11.7%[46.1 µM] | -17.1% | u | -18.0% | 37.3
Cn1c(C(=O)N2CCN(c3nc4ccccc4s3)CC2)cc2sccc21 | -27.8% | u | -0.7% | -12.2% | -73.8*
SMILES | MARV entry inh | FMDV inh | LASV entry inh | HCV inh | HCMV inh
COc1cccc(C2(CC(=O)N3CCN(c4ccccn4)CC3)CC(=O)N(C3CCCC3)C2=O)c1 (centres undefined) | x | -0.8% | x | x | x
Cc1cccn2c(=O)c(/C=C(\C#N)C(=O)NC3CCS(=O)(=O)C3)c(Oc3ccccc3Cl)nc12 (centres undefined) | u | 20µM* | -10.9%[46.1 µM] | -14.9% | 59.4
CC(C)OC(=O)c1c(-c2ccc(C(C)C)cc2)csc1NC(=O)C1CCCO1 (centres undefined) | u | u | 5.62µM* | -18.6% | -22.7
COc1ccc(-c2cc(C)no2)cc1S(=O)(=O)N1CCN(c2ccc(C(C)=O)cc2)CC1 | x | 0.0% | 7.1%[46.1 µM] | x | 0.0
CN1CCC(OC2c3ccccc3CCc3ccccc32)CC1 | x | -24.3% | x | x | u
COc1cc(Nc2cc3c(cn2)cc(-c2cnn(C)c2)n3Cc2ccccc2)cc(OC)c1OC | x | x | x | x | -74.5*
CCC(C)NC(=O)CSc1ccc(S(=O)(=O)N(C)C2CCCCC2)cn1 (centres undefined) | u | -28.9% | 3.98µM* | u | -4.8
O=C(NC1CCCCC1)c1nccnc1-c1ccc(C(F)(F)F)cc1 | x | x | x | x | 33.3
